According to PubChem BioAssay (NCI):
This is part of a sample that, as a whole, favours compounds with a hit. Of some 83,000 tested, about 20% had one in any assay.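 48-hour exposure, single concentration, 96-well plates; percent growth endpoint where 0 means no net growth. Active: below 10.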 A number with no mark means an inactive call. The source made the active and inactive calls.

Tested on: CCRF-CEM leukemia
Assay: NCI-60 one-dose screen, 48 h (100 = growth as untreated, 0 = no growth, -100 = all killed)
Conditions: 10 µM unless noted

Row | SMILES | growth
1 | C#C[C@]1(O)CC[C@H]2[C@@H]3CC=C4c5sc(Nc6cccc(C)n6)nc5CC[C@]4(C)[C@H]3CC[C@@]21C | 2.04% (active)
2 | Clc1ccc(-c2csc(N/N=C/c3nc4ccccc4n3C3CC3)n2)cc1 | 93.7%
3 | O=C(NNc1nc2cc(F)c(F)cc2n2cccc12)c1ccncn1 | 7.72% (active)
4 | CCn1c2ccc(/C=N/NS(=O)(=O)CCN(C)C)cc2c2cc(/C=N/NS(=O)(=O)CCN(C)C)ccc21 | 103%
5 | COc1ccc(-c2nnc(/N=C3/C(=O)Nc4ccc(Br)cc43)o2)cc1 | 96%
6 | O=C(CCCCCCN1CC(=O)N2[C@@H](c3ccc(Cl)c(F)c3)c3[nH]c4ccccc4c3C[C@H]2C1=O)NO | 41.2%
7 | O=C(N/N=C\c1ccc(Cl)cc1)c1ccc2nc(-c3ccc(Br)cc3)[nH]c2c1 | 26.3%
8 | O=C1CSC(=O)N1Cc1cc2ccccc2nc1Cl | 107%
9 | CCCCSc1nnc(-c2ccc(-c3ccc(Cl)cc3)nc2C)o1 | 99.7%
10 | COc1ccc(/C=N\NC(=O)c2ccc3nc(-c4ccc(Br)cc4)[nH]c3c2)cc1 | 53.2%
11 | NS(=O)(=O)c1ccc(Nc2nc(N/N=C/c3ccc([N+](=O)[O-])cc3)nc(Nc3ccccc3)n2)cc1 | 11.8%
12 | COc1cc(NC2=C(Cl)C(=O)c3nc(C)ccc3C2=O)cc(OC)c1 | 2.72% (active)
13 | Cc1ccc(/C=C/CC(=O)Nc2ccc(C(=O)Nc3ccc(F)cc3N)cc2)cn1 | 23.3%
14 | O=C(c1ccc(O)cc1)[C@@H]1[C@@H]2CCCN2[C@@]2(C(=O)N(C(=O)c3ccc(F)cc3)c3ccccc32)[C@H]1c1ccc(F)cc1 | 67.2%
15 | COc1ccc(S(=O)(=O)n2cc(C=O)c3ccccc32)c(OC)c1 | 33.5%
16 | C#C[C@]1(O)CC[C@H]2[C@@H]3CC=C4c5sc(Nc6cc(Cl)ccn6)nc5CC[C@]4(C)[C@H]3CC[C@@]21C | 9.26% (active)
17 | N#C/C(=C\c1ccc2ccccc2c1)C(=O)Nc1sc2c(c1C#N)CCC2 | 103%
18 | CN1CCN(Cc2ccc(NC(=O)c3cncc(C#Cc4cnc5ccc(O[C@H]6CCOC6)nn45)c3)cc2C(F)(F)F)CC1 | 2.84% (active)
19 | C/C=C/C=C1\C[C@H]2CO[C@H](O2)C1=O | 78.9%
20 | O=C(NNc1nc2cc(F)cc(F)c2n2cccc12)c1ncccn1 | 7.19% (active)

Row | SMILES | growth
21 | C#CCOc1ccc(/C=N/Nc2nc(-c3cc(Cl)ccc3Cl)cs2)cc1 | 94.7%
22 | COc1ccc(-c2nc(SCC(C)C)nc(N/N=C\c3cccc([N+](=O)[O-])c3)c2C#N)cc1 | 80.9%
23 | CNC(=O)c1cc(Oc2ccc3nc(NC(=O)c4ccc(CN5CCN(C)CC5)c(C(F)(F)F)c4)sc3c2)ccn1 | 49.9%
24 | C#C[C@]1(O)CC[C@H]2[C@@H]3CC=C4c5sc(Nc6ccc(OC)nc6)nc5CC[C@]4(C)[C@H]3CC[C@@]21C | 8.55% (active)
25 | O=C1Nc2ccc(Br)cc2/C1=N\c1nnc(-c2ccc(Cl)cc2)o1 | 35.7%
26 | CC(C)c1nn(-c2ccccc2)c(N2CCCCC2)c1/C=N/NC(N)=S | 89.7%
27 | COc1cc(/C=C/C(=O)c2ccc(N3CCN(C)CC3)cc2)ccc1F | 53.8%
28 | CC1CCN(S(=O)(=O)c2ncsc2-c2ccccc2)CC1 | 74.2%
29 | O=C1[C@@H]2Cc3c([nH]c4ccccc34)[C@H](c3c(Cl)cccc3Cl)N2C(=O)CN1C1CCN(Cc2ccccc2)CC1 | 3.54% (active)
30 | C#C[C@]1(O)CC[C@H]2[C@@H]3CC=C4c5sc(Nc6ccncc6)nc5CC[C@]4(C)[C@H]3CC[C@@]21C | 4.46% (active)
31 | C#CCOc1ccc(/C=N/Nc2nc(-c3cc4cc(Br)cc(Br)c4oc3=O)cs2)cc1 | 94.4%
32 | O=C1c2c(c3c4cccnc4[nH]c3c3ccc4ccccc4c23)C(=O)N1CCN1CCCCC1 | 17.9%
33 | NS(=O)(=O)Oc1ccc2nc(Nc3ccc(F)c(F)c3)ccc2c1 | 67.8%
34 | Cc1ccc(-c2csc(N/N=C/c3nc4ccccc4n3C3CC3)n2)cc1 | -20.9% (active)
35 | O=C1c2c(c3c4cc(Br)ccc4[nH]c3c3ccc4ccccc4c23)C(=O)N1CCN1CCCCC1 | -0.774% (active)
36 | Cc1cnc2nc(NN)[nH]n12 | 102%
37 | O=C(NCCCCCCNC(=O)c1c2c(nc3ccccc13)-c1cccnc1SC2)c1c2c(nc3ccccc13)-c1cccnc1SC2 | 93.6%
38 | COc1cc(/C=N/n2cnc3oc(-c4ccccc4)cc3c2=N)cc(CN2CCCC2)c1O | -2.49% (active)
39 | C#C[C@]1(O)CC[C@H]2[C@@H]3CC=C4c5sc(Nc6cccc(Cl)n6)nc5CC[C@]4(C)[C@H]3CC[C@@]21C | 5.11% (active)
